According to publication doi:10.1101/2023.07.10.548322:

target: alpha-synuclein (aSyn) WT (human, UniProt P37840 1-140); assay: RNA Bind-n-Seq; settings: ssRNA

Row | Sequence | binding signal [enrichment score]
1 | GGGGUGGUGUUG | 46.4
2 | AAGGGGCGGAGG | 54.6
3 | GGGAGCGGGGGA | 46.4
4 | GGCAGGCUGUGG | 41.1
5 | AUGGGGUGGGCG | 41.1
6 | GGGUGGGUUUGG | 43.8
7 | UGGGGGAUGGAG | 41.1
8 | CGGGUGGGAUGG | 43.8
9 | GCGGGGGGGCUG | 43.8
10 | GGAUGGUUGGUG | 54.6
11 | GGGUGGGCGGAU | 43.8
12 | GUGCGGGGGGGC | 43.8
13 | GGUAGGCUGUGG | 49.1
14 | GAGGUGGAGGGU | 57.4
15 | UGGGGUAUUGGG | 43.8
16 | GGGGGGAUUGGG | 57.4
17 | GUGGGGAAGGGU | 49.1

Row | Sequence | binding signal [enrichment score]
18 | GGGGGGCUGAGG | 43.8
19 | AGGGUGGCGGUG | 49.1
20 | GCGGGGUUAGGG | 49.1
21 | UGGGAGGGGAGU | 43.8
22 | AGUGGCGGAGGG | 43.8
23 | UGGGUUUGGGGG | 46.4
24 | GGUGUGGGUGUG | 51.8
25 | GGUGGUUUGUGG | 43.8
26 | GGAGGAGGCGGU | 41.1
27 | GGGAUGUGUGGG | 60.2
28 | GAGGUUGGCGGG | 43.8
29 | GUGUAGGUGGGG | 43.8
30 | AUGGGAGUGGGG | 43.8
31 | GGGGUGAGGUGU | 41.1
32 | CGUGGGGAGUGG | 41.1
33 | UGGGUGGGAAGG | 43.8
34 | GCGGGAGGGCGG | 49.1
